Results on three compounds are retold here after PubChem BioAssay (NCATS).

Inconclusive results are not listed. Active and inactive are the calls of the source. Unless noted, the call rests on the fitted dose curve; in most records, active means well fitted curve in the direction sought with a large enough effect; inconclusive means small, poorly fitted or top-dose-only effect, or another doubt; inactive means no such curve, though single readings can be large; an effect the other way counts as inactive or inconclusive. A value given as a limit tells only on which side of the number the result lay.

Assay [1] deals with Lysosomal acid glucosylceramidase (Homo sapiens) (UniProt P04062). As to the kind of experiment: Glucocerebrosidase-p2 (AID 348; in the data active means potency below about 10 µM; further: potency means the concentration at half of the fitted maximal effect). The note with it: purified GBA, blue fluorogenic substrate, 40 min. The essentials:
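Compounds titrated from 0.6 nM upwards against 0.2 nM enzyme in pH 5.9 citric acid/KH2PO4, taurocholate, tween-20; blue fluorogenic substrate 80 uM, 40 min room temperature, stopped and read Ex 365/Em 440 for AC50.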

Assay [2] deals with Cytochrome P450 1A2 (Homo sapiens) (UniProt P05177). The experiment in a line: p450-cyp1a2 (AID 410; calls by dose curve; further: potency means the concentration at half of the fitted maximal effect;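 on activity change, negative = inhibition: -100% = full effect of reference inhibitor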). The note with it: recombinant CYP1A2, luciferin-ME demethylation, luminescence; series mostly up to 57 µM. The essentials:
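Luminescent readout of luciferin formed from Luciferin-ME by human CYP1A2; data normalized against complete inhibition by 57 uM furafylline. Enzyme 20nM, substrate 100uM at Km, 100mM KPO4 buffer, 60 min reaction at room temperature.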

Assay [3] deals with Glucocorticoid receptor (Homo sapiens) (UniProt P04150). The experiment in a line: GR-GFP Redistribution (AID 450;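 active means compounds whose dose series gives a full or clear partial fitted curve of increased nuclear translocation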; further: potency means the concentration at half of the fitted maximal effect). The note with it: U2OS GR-GFP nuclear translocation, laser cytometry, 2 h.
Assay [4] shares this target. The experiment in a line: GR-EFC Redistribution (AID 451; calls by dose curve; further: potency means the concentration at half of the fitted maximal effect). The note with it: CHO-K1 GR-EFC translocation, beta-gal luminescence, 2 h. In a few lines:
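CHO-K1 cells stably expressing nuclear-localized β-gal enzyme acceptor and GR fused C-terminally to the enzyme donor fragment; ligand-driven nuclear translocation restores β-gal by complementation. Compounds titrated up to 46 uM final, 2 h at 37 °C; luminescence read.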

Assay [5] has as its target Mitogen-activated protein kinase 10 (Mus musculus) (UniProt Q61831). As to the kind of experiment: JNK3 AlphaScreen Assay (AID 530; active means well fitted curve in either direction with a large enough effect, not every such curve was filed as active;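 further: kinase came from lysate of stimulated human HepG2 cells; signal reports phosphorylation of biotinylated GST-cJun 1-79 at Ser73 with 10 µM ATP; on the % scale 0 is the no-effect control and ±100 the full control effect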). To be noted: JNK3 lysate, c-Jun phosphorylation; series mostly up to 57.1 µM. The essentials: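 Inhibitors reduce antibody binding to phosphorylated biotin-cJun, lowering AlphaScreen luminescence. Lysates from HepG2 cells pre-activated by IL-1beta plus TNF-alpha supplied JNK3; compounds were titrated.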

The target in assay [6] is 3',5'-cyclic-AMP phosphodiesterase 4B (Homo sapiens) (UniProt Q07343). As to the kind of experiment: qHTS Assay for Inhibitors of PDE-IV (AID 607; active means well fitted activation curve with a large enough effect in the main read-out, with a control signal flat, not every such curve was filed as active; further: % of control where 0% means no effect). To be noted: HEK293 ACTOne CNG channel cells, membrane potential fluorescence; series mostly up to 22.9 µM. The essentials: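 ACTOne HEK293 cells carry a modified cAMP-gated CNG channel and express endogenous PDE4; plated 1000 cells/well, compounds up to 22.9 uM final. Membrane-potential dye fluorescence (ex 535/em 590) was read; parental cells received 10 uM forskolin + 100 uM RO 20-1724.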

Assay [7] addresses Cytochrome P450 3A4 (Homo sapiens) (UniProt P08684). As to the kind of experiment: qHTS Assay for Activators of Cytochrome P450 3A4 (AID 885). Further: nearly all actives have a fitted effect of over 65% in size. The note with it: recombinant CYP3A4, Luciferin-PPXE luminescence, 60 min; series mostly up to 57.1 µM. The essentials: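 20nM CYP3A4 + 25uM Luciferin-PPXE (=KM), 200mM KPO4; cpd 10 min RT; NADPH regen, 60 min RT; stop w/ detection buffer, 20 min; luminescence. Normalized to 57 uM ketoconazole.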

Assay [8] is described as follows: Counterscreen qHTS for small molecule stabilizers of the endoplasmic reticulum resident proteome: GLuc-NoTag assay (AID 1508627).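 Further: SH-SY5Y cells given compound then 100 nM thapsigargin to empty ER calcium; 0% = thapsigargin alone and -100% = DMSO vehicle control.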 To be noted: Gaussia luciferase NoTag secretion counterscreen, luminescence, thapsigargin 100 nM for final 4 h; series mostly up to 76.4 µM. The essentials:
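SH-SY5Y cells stably expressing constitutively secreted GLuc (no SERCaMP tag) were pre-incubated 5 h, treated with compound for 19 h, then 100 nM thapsigargin for 4 h at 37C; medium GLuc read by coelenterazine luminescence.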

Assay [9] is described as follows: Confirmatory qHTS for small molecule stabilizers of the endoplasmic reticulum resident proteome: Secreted ER Calcium Modulated Protein (SERCaMP) assay (AID 1508628). Further: on the % scale 0 is the no-effect control and ±100 the full control effect; nearly all actives have a fitted effect of over 40% in size. The note with it: SERCaMP secreted luciferase ER calcium/proteostasis reporter; series mostly up to 76.3 µM. In a few lines:
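SH-SY5Y cells stably expressing GLuc-SERCaMP, treated 16 h with compound (primary 1.53, 7.67, 38.3 uM; confirmation 11 concentrations, up to 76.6 uM), then 100 nM thapsigargin for 4 h. Secreted Gaussia luciferase in medium read by coelenterazine luminescence.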

Assay [10] in a line: qHTS Assay for Identification of Small Molecule Agonists for Hypoxia Response Element Signaling Pathway (AID 914; active means well fitted activation curve with a large enough effect in the signal ratio, with a control signal flat, not every such curve was filed as active; the % refers to the signal ratio; further: potency means the concentration at half of the fitted maximal effect). The note with it: ME-180 HRE-bla reporter, beta-lactamase ratio, CoCl2, 17 h; activation: stronger effect = higher value. In a few lines:
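qHTS titration; ME-180 HRE-bla cells; EC50 CoCl2 co-treatment, 17 h at 37 degrees Celsius; CCF4 dye, ex 405nm, em 460nm and 530nm; %Activity from ratio; AC50.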

The target of assay [11] is Dual specificity protein kinase CLK4 (Homo sapiens) (UniProt Q9HAZ1). As to the kind of experiment: qHTS Assay for Inhibitors of CDC-like Kinase 4 (Kinase-Glo Assay) (AID 1770). Further: on the % scale 0 is the no-effect control and ±100 the full control effect; nearly all actives have a fitted effect of over 65% in size. To be noted: recombinant Clk4, Kinase-Glo ATP depletion luminescence; series mostly up to 66.7 µM. In a few lines:
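Recombinant human Clk4 (25 nM) phosphorylated RS repeat peptide (100 uM) with 1 uM ATP in Tris pH 7.5/MgCl2/EGTA/DTT/Triton buffer for 4.5 h at room temperature. Residual ATP was quantified by Kinase-Glo luciferase luminescence.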

Assay [12] deals with Ubiquitin carboxyl-terminal hydrolase 1 (Homo sapiens) (UniProt O94782). As to the kind of experiment: Inhibitors of USP1/UAF1: Pilot qHTS (AID 504865).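 Further: rhodamine fluorescence freed from ubiquitin-rhodamine substrate followed over time; top concentration of the series differs between compounds; on the % scale 0 is the no-effect control and ±100 the full control effect; nearly all actives have a fitted effect of over 35% in size.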 The note with it: purified USP1/UAF1, Ub-rhodamine cleavage fluorescence; series mostly up to 54.9 µM. In a few lines: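 USP1/UAF1 complex (1nM) preincubated with compound 15 min at room temperature, then Ub-Rho substrate (150nM final) added. Fluorescence read kinetically at 480/540 nm, 6 reads every 60 seconds. Buffer: 50mM HEPES pH 7.8, 0.5mM EDTA, 0.1 mg/ml BSA, 1mM TCEP, 0.01% Tween-20.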

Assay [13] in a line: AP1 Signaling Pathway (AID 357; active means well fitted curve in either direction with a large enough effect, not every such curve was filed as active; further: on the % scale 0 is the no-effect control and ±100 the full control effect). The note with it: ME-180 AP-1-bla reporter, EGF-induced, beta-lactamase ratio, 5 h; at 7.69 µM (top of the series) unless noted. In a few lines: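 AP-1-bla ME-180 cells, Opti-MEM + 0.5% dialyzed FBS, plated overnight 37 °C. Cpd titration + EC50 EGF, 5 h 37 °C. CCF4 2.5 h RT; ex 405, em 460/530 ratio → %activity, AC50.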
Assay [14] can be described thus: Stat Signaling Pathway (AID 446; active means well fitted curve in either direction with a large enough effect, not every such curve was filed as active;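 further: ME-180 cervical cancer cells given 40 pM IL-6 alongside compound; SIE-controlled beta-lactamase reporter measured as 460/530 nm FRET emission ratio; on the % scale 0 is the no-effect control and ±100 the full control effect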). The note with it: ME-180 (cervical carcinoma) SIE beta-lactamase reporter, IL-6 stimulated, 5 h; at 7.69 µM (top of the series) unless noted. The essentials:
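ME-180 SIE-bla cells; overnight plating; cpd + IL-6 40 pM, 5 h, 37 C; LiveBLAzer 2.5 h RT; 460/530 nm emission ratio. Normalized to 300 pM IL-6 and 125 nM JAK inhibitor controls.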

Assay [15] is described as follows: qHTS Assay for Lipid Storage Modulators (AID 1519; calls by dose curve). To be noted: Drosophila S3 cells, BODIPY lipid droplet/cell ratio, laser cytometry, cells loaded with oleic acid. In a few lines: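 Cells seeded at 5,000 per well were treated with compounds over a concentration series and loaded with oleic acid (400 uM, as added). Lipid droplet fluorescence (488 nm excitation, 500-530 nm channel) was read by laser-scanning cytometry and normalized to 20 uM Triacsin C.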

Assay [16] is described as follows: Cell Viability qHTS for small molecule stabilizers of the endoplasmic reticulum resident proteome (AID 1508629).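 Further: human SH-SY5Y neuroblastoma cells carrying the GLuc-SERCaMP reporter; compound exposure about 46 h in total before the viability read; on the % scale 0 is the no-effect control and ±100 the full control effect.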 To be noted: cell viability counter-screen, 100 nM thapsigargin for final 4 h.

Glucocorticoid receptor (Homo sapiens), sequence (P04150 whole entry, looked up): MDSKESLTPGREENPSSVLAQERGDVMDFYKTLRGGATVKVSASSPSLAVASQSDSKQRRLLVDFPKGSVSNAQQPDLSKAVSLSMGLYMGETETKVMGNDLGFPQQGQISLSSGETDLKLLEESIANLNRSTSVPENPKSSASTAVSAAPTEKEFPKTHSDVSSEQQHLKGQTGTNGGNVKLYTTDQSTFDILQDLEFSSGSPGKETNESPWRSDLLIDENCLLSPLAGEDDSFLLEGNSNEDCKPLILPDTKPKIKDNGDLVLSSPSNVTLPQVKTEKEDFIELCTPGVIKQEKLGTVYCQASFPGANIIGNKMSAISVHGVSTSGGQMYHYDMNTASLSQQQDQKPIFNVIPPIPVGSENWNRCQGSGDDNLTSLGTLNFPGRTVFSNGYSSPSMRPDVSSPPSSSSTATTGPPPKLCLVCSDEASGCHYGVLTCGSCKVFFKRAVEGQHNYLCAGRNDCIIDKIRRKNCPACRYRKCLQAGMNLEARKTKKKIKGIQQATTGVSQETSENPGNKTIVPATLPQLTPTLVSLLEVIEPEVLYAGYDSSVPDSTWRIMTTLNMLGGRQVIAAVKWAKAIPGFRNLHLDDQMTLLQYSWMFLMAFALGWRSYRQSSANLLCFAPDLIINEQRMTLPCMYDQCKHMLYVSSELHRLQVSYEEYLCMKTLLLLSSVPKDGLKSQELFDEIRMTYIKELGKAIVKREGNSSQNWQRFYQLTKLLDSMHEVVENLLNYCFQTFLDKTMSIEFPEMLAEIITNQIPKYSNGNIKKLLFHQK
Cytochrome P450 1A2 (Homo sapiens), sequence (P05177 whole entry, looked up): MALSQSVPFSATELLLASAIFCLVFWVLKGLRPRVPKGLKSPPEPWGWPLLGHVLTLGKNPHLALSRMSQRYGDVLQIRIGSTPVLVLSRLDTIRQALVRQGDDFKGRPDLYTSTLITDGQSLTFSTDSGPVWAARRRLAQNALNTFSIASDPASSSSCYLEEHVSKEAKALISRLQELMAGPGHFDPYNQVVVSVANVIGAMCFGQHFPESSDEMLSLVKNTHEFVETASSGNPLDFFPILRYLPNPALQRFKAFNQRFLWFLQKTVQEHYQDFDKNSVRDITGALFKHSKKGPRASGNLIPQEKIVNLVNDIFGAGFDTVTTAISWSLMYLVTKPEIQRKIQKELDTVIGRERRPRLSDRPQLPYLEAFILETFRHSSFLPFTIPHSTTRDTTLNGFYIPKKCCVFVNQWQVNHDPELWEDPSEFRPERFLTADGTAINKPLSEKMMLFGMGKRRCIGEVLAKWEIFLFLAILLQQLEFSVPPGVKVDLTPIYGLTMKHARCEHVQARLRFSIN
Lysosomal acid glucosylceramidase (Homo sapiens), sequence (P04062 whole entry, looked up): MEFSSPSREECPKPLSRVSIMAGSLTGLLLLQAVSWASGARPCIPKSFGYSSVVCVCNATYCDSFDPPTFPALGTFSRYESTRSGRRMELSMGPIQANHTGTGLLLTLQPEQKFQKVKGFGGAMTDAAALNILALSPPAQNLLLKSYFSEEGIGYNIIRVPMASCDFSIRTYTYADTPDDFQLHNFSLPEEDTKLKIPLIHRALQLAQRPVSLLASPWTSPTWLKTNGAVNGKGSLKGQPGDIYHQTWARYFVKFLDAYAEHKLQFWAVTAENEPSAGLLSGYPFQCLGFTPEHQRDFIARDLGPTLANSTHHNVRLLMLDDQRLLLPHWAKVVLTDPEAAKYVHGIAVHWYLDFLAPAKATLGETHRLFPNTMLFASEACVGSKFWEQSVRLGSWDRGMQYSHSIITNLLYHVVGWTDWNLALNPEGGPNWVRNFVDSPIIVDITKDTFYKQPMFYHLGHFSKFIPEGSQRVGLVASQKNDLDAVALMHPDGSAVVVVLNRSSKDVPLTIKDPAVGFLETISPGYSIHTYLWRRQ
Cytochrome P450 3A4 (Homo sapiens), sequence (P08684 whole entry, looked up): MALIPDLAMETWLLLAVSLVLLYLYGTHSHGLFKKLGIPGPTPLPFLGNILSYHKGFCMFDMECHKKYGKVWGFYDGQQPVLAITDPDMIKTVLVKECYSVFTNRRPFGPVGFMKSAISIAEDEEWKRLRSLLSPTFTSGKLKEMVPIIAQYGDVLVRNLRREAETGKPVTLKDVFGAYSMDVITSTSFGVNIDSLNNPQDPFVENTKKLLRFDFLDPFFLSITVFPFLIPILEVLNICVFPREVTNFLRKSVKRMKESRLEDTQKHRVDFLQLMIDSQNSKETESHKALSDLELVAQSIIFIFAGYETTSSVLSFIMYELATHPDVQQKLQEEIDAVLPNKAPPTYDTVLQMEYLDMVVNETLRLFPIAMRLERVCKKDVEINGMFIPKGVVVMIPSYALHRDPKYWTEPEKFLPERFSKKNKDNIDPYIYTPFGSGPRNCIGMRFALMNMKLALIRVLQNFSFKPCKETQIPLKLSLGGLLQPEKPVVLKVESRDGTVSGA
3',5'-cyclic-AMP phosphodiesterase 4B (Homo sapiens), sequence (Q07343 whole entry, looked up): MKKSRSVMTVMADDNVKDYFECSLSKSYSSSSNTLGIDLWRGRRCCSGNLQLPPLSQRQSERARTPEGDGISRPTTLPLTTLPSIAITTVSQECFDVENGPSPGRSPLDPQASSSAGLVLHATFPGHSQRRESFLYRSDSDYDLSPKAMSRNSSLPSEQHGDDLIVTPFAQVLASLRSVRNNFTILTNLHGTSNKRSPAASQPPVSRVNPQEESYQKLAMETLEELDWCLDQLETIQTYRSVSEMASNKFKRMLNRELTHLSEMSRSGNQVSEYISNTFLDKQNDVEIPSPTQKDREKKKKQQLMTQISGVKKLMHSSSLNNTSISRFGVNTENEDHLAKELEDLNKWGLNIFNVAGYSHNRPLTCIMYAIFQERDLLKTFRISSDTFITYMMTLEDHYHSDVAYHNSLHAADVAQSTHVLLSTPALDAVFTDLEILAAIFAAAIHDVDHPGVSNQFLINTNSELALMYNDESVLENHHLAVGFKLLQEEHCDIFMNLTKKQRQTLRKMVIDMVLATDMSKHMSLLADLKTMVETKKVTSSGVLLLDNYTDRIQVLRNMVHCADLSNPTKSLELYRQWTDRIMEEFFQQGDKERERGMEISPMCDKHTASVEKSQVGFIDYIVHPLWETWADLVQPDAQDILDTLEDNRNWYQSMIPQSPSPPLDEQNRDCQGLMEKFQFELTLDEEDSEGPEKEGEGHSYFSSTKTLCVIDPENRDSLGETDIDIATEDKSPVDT
Dual specificity protein kinase CLK4 (Homo sapiens), sequence (Q9HAZ1 whole entry, looked up): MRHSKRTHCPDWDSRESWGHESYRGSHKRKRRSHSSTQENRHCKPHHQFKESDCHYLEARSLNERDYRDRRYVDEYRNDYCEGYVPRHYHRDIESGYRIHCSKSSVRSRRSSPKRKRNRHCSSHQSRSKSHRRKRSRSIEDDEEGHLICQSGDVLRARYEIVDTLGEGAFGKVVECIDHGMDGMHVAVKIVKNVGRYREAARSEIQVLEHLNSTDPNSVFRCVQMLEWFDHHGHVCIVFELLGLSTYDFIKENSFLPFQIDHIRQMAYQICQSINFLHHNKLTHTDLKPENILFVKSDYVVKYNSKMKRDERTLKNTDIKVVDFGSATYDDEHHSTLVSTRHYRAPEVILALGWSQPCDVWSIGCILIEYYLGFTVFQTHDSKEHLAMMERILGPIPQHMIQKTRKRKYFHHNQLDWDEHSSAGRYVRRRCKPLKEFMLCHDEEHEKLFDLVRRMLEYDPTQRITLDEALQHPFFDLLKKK
Ubiquitin carboxyl-terminal hydrolase 1 (Homo sapiens), sequence (O94782 whole entry, looked up): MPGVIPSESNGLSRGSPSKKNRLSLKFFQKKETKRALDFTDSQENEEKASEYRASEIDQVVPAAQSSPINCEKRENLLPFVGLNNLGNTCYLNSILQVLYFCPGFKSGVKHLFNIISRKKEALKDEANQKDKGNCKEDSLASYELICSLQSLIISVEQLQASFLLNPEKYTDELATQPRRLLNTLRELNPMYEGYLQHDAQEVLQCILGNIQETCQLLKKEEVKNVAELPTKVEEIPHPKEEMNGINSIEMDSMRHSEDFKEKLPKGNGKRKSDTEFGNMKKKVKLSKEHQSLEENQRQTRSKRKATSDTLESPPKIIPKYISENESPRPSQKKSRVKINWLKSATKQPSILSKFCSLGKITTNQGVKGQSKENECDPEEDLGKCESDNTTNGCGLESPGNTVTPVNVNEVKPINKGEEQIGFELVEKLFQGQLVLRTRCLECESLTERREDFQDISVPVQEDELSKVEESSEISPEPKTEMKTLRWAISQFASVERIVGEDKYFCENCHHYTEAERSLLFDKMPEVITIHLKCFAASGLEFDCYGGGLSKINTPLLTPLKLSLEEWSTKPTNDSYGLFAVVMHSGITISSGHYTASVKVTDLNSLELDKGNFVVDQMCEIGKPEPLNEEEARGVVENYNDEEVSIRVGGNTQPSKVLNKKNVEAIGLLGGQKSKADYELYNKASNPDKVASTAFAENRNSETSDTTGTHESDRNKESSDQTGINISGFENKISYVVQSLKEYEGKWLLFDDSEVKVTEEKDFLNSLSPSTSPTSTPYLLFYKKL

Take `COCCn1c(=O)c(-c2ccc(OC)cc2)nc2cnc(N3CCNCC3)nc21`: the Potency in assay [1] is > 11.4 µM (inactive); in assay [2], 6.31 µM (active); in [3], > 9.22 µM (inactive); in assay [4], > 46 µM (inactive). Moreover, in [5], the outcome was inactive. Moreover, the Potency entry in [6], in [7], in [8] and in assay [9] was “inactive” throughout.
As to `O=c1c(-c2ccccc2)nc2cnc(N3CCNCC3)nc2n1-c1ccccc1`, the Potency is > 11.4 µM (inactive) in assay [1]; 7.94 µM (active) in [2]; > 9.22 µM (inactive) in assay [3]; > 46 µM (inactive) in assay [4]; 3.16 µM (active) in [10]. The call in assay [5] was inactive. In addition, the Potency result in [7], in [11], in assay [12], in [8] and in assay [9] was “inactive” throughout.
Consider `O=C(c1cc(C(F)(F)F)cc(C(F)(F)F)c1)N1CCC2(CC1)CCN(c1ccccn1)CC2`, for which the Potency in assay [1] was 10.2 µM (inactive); in assay [4], > 46 µM (inactive). In addition, the activity change, negative = inhibition in [13] was -6.99% (inactive); in assay [15] (at 57.5 µM (top of the series)) it was -8.11% (inactive). Moreover, the Potency result in assay [2], in [6] and in assay [8] was “inactive” each time. For the same compound, the activity, negative = inhibition in [14] was -1.33% (inactive). In assay [5], the call was inactive. Besides, the max response in assay [15] (measured here: cell count channel max response) is 10.4%; in assay [15] (measured here: lipid channel max response) it was 1.85%; in [16], 25.1% (inactive).
